GSH bead fluor: compound fluoresces at 488/530 nm on GSH beads. GSH beads flow cytometry, compound fluorescence 488/530 nm; stronger effect = higher value. fluorescence (KMESF) at 10 µM. 190,000 tested, 0.25% active; in the data active = fluorescence above about 89;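 also: glutathione beads carrying GST-tagged Bcl family fusion proteins plus one bare bead set; values are compound well signal with DMSO vehicle wells as background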
Avidin fluor: avidin bead compound fluorescence profile; 220,000 tested, 0.38% active; Avidin beads, compound fluorescence 488/530 nm, flow cytometry; stronger effect = higher value; fluorescence (KMESF) at 10 µM; in the data active = fluorescence above about 47
RGS8-Gao: regulators of human RGS8-Galphao interaction. P09471. multiplexed bead flow cytometry, RGS8-Galphao binding; actives lie on both sides. response (percent of control binding), % at 10 µM. 220,000 tested, 0.34% active. AID 1423; in the data active = response below about 60% or above about 140%; inactive = in between;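 also: Galphao activated as the GDP aluminium fluoride complex binding bead-coupled RGS8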
Target sequence (P09471 whole entry, looked up): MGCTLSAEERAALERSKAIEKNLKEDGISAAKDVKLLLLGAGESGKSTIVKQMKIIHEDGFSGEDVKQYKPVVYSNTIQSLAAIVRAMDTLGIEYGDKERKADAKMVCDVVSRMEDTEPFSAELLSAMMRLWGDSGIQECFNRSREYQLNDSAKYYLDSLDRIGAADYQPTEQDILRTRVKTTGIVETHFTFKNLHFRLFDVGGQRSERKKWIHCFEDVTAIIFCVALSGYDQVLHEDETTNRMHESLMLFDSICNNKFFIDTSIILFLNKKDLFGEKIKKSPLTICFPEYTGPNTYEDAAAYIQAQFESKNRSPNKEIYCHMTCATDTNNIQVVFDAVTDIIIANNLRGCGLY
RGS4-Gao reg: modulates binding of RGS4 to human Galphao | AID 1415 | Multiplexed bead flow cytometry; actives lie on both sides | P09471 | binding response (% of control), % at 10 µM | 220,000 tested, 0.33% active; in the data active = binding response below about 49% or above about 150%; inactive = in between;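 also: fluorescent Galphao activated with aluminum fluoride binding bead-coupled RGS4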
RGS16-Gao: modulates binding between human RGS16 and Galphao. O15492+P09471. bead-based flow cytometry RGS16-Galphao binding, fluorescence; actives lie on both sides. binding response (% of control), % at 10 µM. 220,000 tested, 0.38% active; call rule not given here;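 also: Galphao activated by GDP with aluminum fluoride before binding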
RGS7-Gao: regulators of human RGS7-Galphao interaction; Multiplexed bead flow cytometry, RGS7-Galphao binding; actives lie on both sides; binding response (% of control), % at 10 µM; 220,000 tested, 0.35% active; AID 1439; in the data active = binding response below about 49% or above about 150%; inconclusive = no clear call, values can overlap the other calls; inactive = in between;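 also: fluorescent Galphao held in activated GDP-AlF4 state binding bead-coupled RGS7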
Starred values were filed as active, the others as inactive; ? = inconclusive; . = no result shown; [ ] = another dose, or the depositor's remark. Most compounds without a hit are left out; they make up all but 1.2% or so of the library.

SMILES	GSH bead fluor	Avidin fluor	RGS8-Gao	RGS4-Gao reg	RGS16-Gao	RGS7-Gao
COc1ccc(OC)c(NC(=O)COC(=O)c2ccc(S(=O)(=O)N3CCOCC3)cc2)c1	276*	7	100	99	102	99
CS(=O)(=O)N1CCN(c2cnn(-c3ccccc3)c(=O)c2Cl)CC1	62	90*	99	106	109	142
O=C(COC(=O)c1sc2ccccc2c1Cl)NCC1CCCCC1	11	11	99	100	105	104
CCOC(=O)C1CCCN(C(=O)c2ccccc2SCCOC)C1 (stereo not drawn)	30	102*	100	111	105	145
O=C(Nc1ccc2c(c1)OCO2)[C@@H]1[C@@H]2C(=O)N(C3CCCCC3)C(=O)[C@@H]2C2c3ccccc3C=CN21 (stereo partly drawn)	237*	8	84	110	101	81
COc1cc(SC)ccc1C(=O)N(Cc1ccccc1)c1ccccn1	.	51*	92	107	93	?
Cn1c(=O)c2c(nc(NCCCO)n2CCc2ccccc2)n(C)c1=O	20	50*	104	102	105	105
CCO[C@H]1OC(C(=O)NCc2ccccc2)=C[C@@H](c2ccc3c(c2)OCO3)[C@@H]1CCCO	19	6	102	104	103	103
O=C(COC(=O)C1CCCCC1)Nc1ccc(S(=O)(=O)N2CCOCC2)cc1	18	25	105	103	106	102
COc1ccc(CNC(=O)N2CCN(c3ccc(F)cc3)CC2)cc1Cl	11	17	99	101	96	?
O=C(CN1C(=O)NC2(CCCC2)C1=O)N1CCN(C(=O)c2ccco2)CC1	39	31	102	110	104	104
COc1ccc(NC(=O)CC2SC(=Nc3ccccc3)NC2=O)c(OC)c1 (stereo not drawn)	23	3	100	100	93	99
CCN(c1ccccc1)S(=O)(=O)c1ccc(OCC(=O)Nc2cc(C)on2)cc1	17	9	105	105	110	105
Cn1c(Cc2ccccc2)nnc1SCC(=O)Nc1ccc2c(c1)OCCO2	255*	8	100	97	100	97
CC(C)CC(NC(=O)C(CC(C)C)NC(=O)C(Cc1ccc(OCc2ccccc2)cc1)NC(=O)OC(C)(C)C)C(N)=O (stereo not drawn)	8	8	99	96	100	101
CCOc1ccccc1N1CC(C(=O)Nc2cccc(S(=O)(=O)N3CCCCC3)c2)CC1=O (stereo not drawn)	13	54*	100	112	103	?
Cc1cc(C)n(-c2ncnc3sc(C)c(C)c23)n1	14	53*	103	109	114	105
Cc1c(NS(C)(=O)=O)c(=O)n(-c2ccccc2)n1C	252*	5	112	108	99	101
CCOC(=O)C1=C(Cc2ccc(C)cc2)C(=O)c2ccccc2C1=O	226*	3	69	87	58	79
CCCCOc1ccc(C2=NNC(=O)CC2)cc1	13	11	98	100	103	100
COc1cc(C)nc(Oc2ccc(OCc3ccccc3)nn2)n1	39	6	101	105	106	99
C=CCOC(=O)c1cc(-c2ccc(/C=C3\C(=O)NC(=O)C(C#N)=C3C)o2)ccc1Cl	260*	5	93	79	81	83
Cc1cccc(-c2c3c(=O)n(C)c(=O)n(C)c3cn2CC2CCCO2)c1 (stereo not drawn)	261*	6	93	84	87	99
CCN(CC)c1ccc(/C=C(\C#N)C(=O)c2ccc(Br)cc2)cc1	151*	23	103	122	126	115
Cc1ccc(-c2cc(C(=O)N/N=C/c3ccco3)n[nH]2)s1	11	10	102	101	99	98
SMILES	GSH bead fluor	Avidin fluor	RGS8-Gao	RGS4-Gao reg	RGS16-Gao	RGS7-Gao
COc1ccc(Cc2nc(-c3ccc(Cl)cc3)no2)cc1	33	12	102	102	103	99
C=CCN(C(=O)Nc1ccc(Cl)cc1)C1CC(=O)N(c2ccc(OC)cc2)C1=O (stereo not drawn)	7	9	99	101	97	100
CCOC(=O)c1[nH]c2ccccc2c1NC(=O)CCN1CCN(C(=O)OCC)CC1	36	132*	99	112	98	136
CCCCN1C(=O)/C(=C/C=C2\Oc3ccccc3N2CC)SC1=S	16	12	103	102	107	108
NC(=O)c1oc2ccccc2c1NC(=O)c1ccccc1	259*	7	100	98	98	98
COc1ccc(/C=C/C(=O)c2ccccc2O)cc1	17	69*	103	159*[activator]	107	148
COc1ccc(C2SCC(=O)N2c2c(C)n(C)n(-c3ccccc3)c2=O)cc1 (stereo not drawn)	6	17	102	101	109	106
CCOC(=O)C1=C(c2ccccc2)N(C)C(=O)NC1c1ccc(OC(F)F)c(OC)c1 (stereo not drawn)	13	56*	100	104	107	123
COc1ccc(CCNC(=O)CC2COc3ccccc3O2)cc1OC (stereo not drawn)	26	48*	100	101	102	107
NC(=O)c1ccc(N=Nc2c(-c3ccccc3)[nH]n(-c3ccccc3)c2=O)cc1	11	63*	108	114	108	?
S=C(Nc1ccc(Cl)cc1)NC1CC2CCCC(C1)N2C1CCCC1 (stereo not drawn)	61	8	101	98	102	99
CSc1ccccc1NS(=O)(=O)c1ccccc1	21	48*	103	102	104	104
O=c1cc(-c2ccccc2Cl)oc2ccc([N+](=O)[O-])c(O)c12	19	11	101	96	103	96
CCC(C)(C)NC(=O)c1cc(C(=O)OC)cc([N+](=O)[O-])c1	30	8	99	97	108	100
CN1CCN(c2ccc(Cl)cc2NC(=O)C2COc3ccccc3O2)CC1 (stereo not drawn)	264*	7	102	96	111	97
N#Cc1c2c(c[nH]c1=O)CCN2Cc1ccccc1	48	6	101	102	102	103
O=C(CN1C(=O)NC2(CCCCCC2)C1=O)N1CCN(S(=O)(=O)c2ccc(Cl)cc2)CC1	22	49*	94	99	91	107
CN(C)S(=O)(=O)c1cccc(NC(=S)N2CCc3ccccc32)c1	14	154*	89	131	98	?
CCCn1c(CN2CCN(C)CC2)nc2ccccc21	37	0	13*	23*	14*	16*
O=C(CC1C(=O)NCCN1Cc1ccc(Cl)c(F)c1)NCC1CCOCC1 (stereo not drawn)	.	4	103	102	101	?
Cc1cc(C)cc(OCC(=O)Nc2ccccc2N2CCCCC2)c1	26	69*	100	101	101	110
Cc1ccsc1C(=O)OCC(=O)NCc1ccc2c(c1)OCO2	261*	7	103	103	105	104
Cc1[nH]c(=O)[nH]c(=O)c1NC(=O)c1ccc(OC(C)C)cc1	16	13	100	101	104	99
NS(=O)(=O)c1ccc(NS(=O)(=O)c2ccc(NC(=O)c3ccc(-c4ccccc4)cc3)cc2)cc1	13	373*	110	106	410	113

Compound activity (PubChem BioAssay)
